The values below come from PubChem BioAssay (NCI).

The panel holds about 79,000 compounds, 15% with a hit somewhere; the sample as a whole holds those more often. Unmarked numbers belong to inactive results. Activity calls are given as the source filed them. No stated cut-off is given here; in the data, active means growth inhibition above about 70%; inactive means the rest.

The nature of assay [1]: NCI Yeast Anticancer Drug Screen. Data for the rad50 strain (AID 155).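 Further: 0% = growth of vehicle-only cultures of the same strain.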 To be noted: S. cerevisiae rad50 strain growth inhibition; at 50.0 µM; active compounds read high. The method in brief: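 Cells are treated with compound, grown, and their growth is then scored against vehicle-only cultures of the same repair-deficient yeast strain.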
A short description of assay [2]: NCI Yeast Anticancer Drug Screen. Data for the mec2-1 strain (AID 157). The note with it: S. cerevisiae mec2-1 strain, at 50.0 µM, active compounds read high. The method in brief: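 Test agents were screened against the mec2-1 yeast strain, with defined DNA repair or cell cycle alteration. Growth was scored as inhibition against vehicle-only controls.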
Assay [3] in a line: NCI Yeast Anticancer Drug Screen. Data for the sgs1 mgt1 strain (AID 161).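 Further: 0% = growth of cultures given vehicle only.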 The note with it: S. cerevisiae sgs1 mgt1 strain, at 50.0 µM, active compounds read high. A digest of the protocol: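 Inhibition of yeast growth, normalised to vehicle-treated controls, is reported for a strain bearing genetic alterations in DNA damage repair.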
Assay [4] in a line: NCI Yeast Anticancer Drug Screen. Data for the cln2 rad14 strain (AID 165).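 Further: 0% = growth equal to vehicle treated cultures.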 To be noted: S. cerevisiae cln2 rad14 strain, at 50.0 µM, active compounds read high. The method in brief:
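Growth of compound-exposed yeast (cln2 rad14 genotype) measured and expressed as inhibition relative to vehicle.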

The nature of assay [5]: NCI Yeast Anticancer Drug Screen. Data for the bub3 strain (AID 167). To be noted: S. cerevisiae bub3 mutant strain, at 50.0 µM, active compounds read high. A digest of the protocol:
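Part of a panel of yeast mutants defective in DNA damage repair or cell cycle regulation. Each strain is grown with compound, and inhibition is calculated relative to solvent-treated cultures.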

Assay [6] in a line: NCI Yeast Anticancer Drug Screen. Data for the mlh1 rad18 strain (AID 175). The note with it: S. cerevisiae mlh1 rad18 strain growth inhibition; at 50.0 µM; active compounds read high. A digest of the protocol: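 In this whole-cell yeast screen, a strain with altered DNA damage repair is challenged with compound, and its growth is measured against matched vehicle-treated controls.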

As for `COc1cc2c(c(OC)c1OC)-c1ccc(OC)c(=O)cc1[C@@H](NC(=O)c1ccccc1)CC2`, the growth inhibition in assay [1] is 11.7%; in assay [2] it was 7.15%; in assay [3], 18.7%; in assay [4] it was -0.05%; in assay [5] it was 14.2%; in assay [6], 18.9%.

Consider `CCCCCCC(C(=O)O)C(=O)O`, for which the growth inhibition in assay [1] was -20.8%; in assay [2] it was -15.4%; in assay [3] it was 23.6%; in assay [4], 13.2%; in assay [5] it was 1.15%; in assay [6], -5.6%.

As for `C(CCC[Si]12OCCN(CCO1)CCO2)CC[Si]12OCCN(CCO1)CCO2`, the growth inhibition in assay [1] was 6%; in assay [2], -1.8%; in assay [3] it was 20.1%; in assay [4], 11.9%; in assay [5], -1.45%; in assay [6], 1.1%.

As for `CC1=C(C(=O)NC2CCCCC2)CC(C(=O)NC2CCCCC2)=C(C)N1`, the growth inhibition in assay [1] is -16.6%; in assay [2], -25.6%; in assay [3] it was -26.2%; in assay [4], -21.1%; in assay [5] it was -17.3%; in assay [6], -61.9%.

Consider `CCOC(=O)/C(C#N)=C/c1ccccc1F`, for which the growth inhibition is 22.9% in assay [1]; 13.5% in assay [2]; 20.4% in assay [3]; 1.4% in assay [4]; 14.8% in assay [5]; 40.8% in assay [6].

In the case of `CC(Sc1nc2ccc(Cl)cc2[nH]1)C(=O)O` (stereo unspecified), the growth inhibition was -11.8% in assay [1]; -4% in assay [2]; -0.9% in assay [3]; -16.9% in assay [4]; 12.9% in assay [5]; -3.85% in assay [6].

Take `CCCCc1cc(/C=N\NC(N)=O)c2ccccc2n1`: the growth inhibition in assay [1] is -0.6%; in assay [2], -14.2%; in assay [3] it was -1.1%; in assay [4] it was 1.45%; in assay [5], -5.35%; in assay [6], 18.8%.

For the compound `COc1ccc2c(c1)/C(=C/c1cc(OC)c(OC)c(OC)c1)C(=O)N2`, the growth inhibition in assay [1] is 4.3%; in assay [2], -27.2%; in assay [3], -8.7%; in assay [4], -1.4%; in assay [5] it was 1.2%; in assay [6], 2.85%.

Turning to `OCc1ccncc1`, the growth inhibition in assay [1] was -5.85%; in assay [2], -13.2%; in assay [3], -9.65%; in assay [4], -47.4%; in assay [5], 10.4%; in assay [6] it was -2.05%.

`CCOC(=O)c1c(/N=C/c2cc(Br)ccc2O)sc2c1CCCC2`: the growth inhibition in assay [1] is 11.7%; in assay [2] it was -7.8%; in assay [3], 0.4%; in assay [4], 12.9%; in assay [5], -1.4%; in assay [6], 10.7%.

As to `CC(C)CCCC(C)C1CCC2(C)C3CCC(C(C)O)C(C)(CCCO)C3CCC12C` (stereo unspecified), the growth inhibition is 47.8% in assay [1]; 27.4% in assay [2]; 61.4% in assay [3]; 38.1% in assay [4]; 23.8% in assay [5]; 55.9% in assay [6].

On to `O=S1(=O)OCCOS(=O)(=O)C1S(=O)(=O)c1ccc2ccccc2c1`, for which the growth inhibition in assay [1] was 50.5%; in assay [2] it was -6.15%; in assay [3] it was 9.3%; in assay [4], 34.8%; in assay [5], 1.4%; in assay [6], 11.8%.

In the case of `COC(=O)C(=[N+]=[N-])C(=O)c1cccc([N+](=O)[O-])c1`, the growth inhibition in assay [1] was 11.1%; in assay [2], 15.5%; in assay [3], 5.75%; in assay [4], 17.2%; in assay [5] it was 3.2%; in assay [6], 12.2%.

With `COc1ccc(C(=O)O)cc1`, the growth inhibition in assay [1] was 12.3%; in assay [2] it was -19.8%; in assay [3] it was -32.7%; in assay [4], -41%; in assay [5] it was -2.9%; in assay [6], -4.25%.

For the compound `O=C(CC(O)(C(F)(F)F)C(F)(F)F)c1ccc(Cl)c([N+](=O)[O-])c1`, the growth inhibition was 97.2% (active) in assay [1]; 99.2% (active) in assay [2]; 99.1% (active) in assay [3]; 96.6% (active) in assay [4]; 97.7% (active) in assay [5]; 98.8% (active) in assay [6].

Consider `Cc1cccc(C(=O)NCC(=O)O)c1`, for which the growth inhibition was -13.8% in assay [1]; -3.7% in assay [2]; -9.9% in assay [3]; -85.5% in assay [4]; 4.5% in assay [5]; -9.7% in assay [6].

On to `CCOC(=O)c1c[nH]c2c(Cl)c(C)ccc2c1=O`, for which the growth inhibition in assay [1] was -40.1%; in assay [2], -48.1%; in assay [3] it was -17.6%; in assay [4] it was -110%; in assay [5], -30.1%; in assay [6] it was -4.75%.

Take `CC(=O)NC(Cc1ccccc1)C(=O)Nc1ccccc1C` (stereo unspecified): the growth inhibition in assay [1] was 9.1%; in assay [2], -18.3%; in assay [3], 14.8%; in assay [4], 10.6%; in assay [5], 7.75%; in assay [6], 7.35%.

With `CC(=O)Nc1ccc(/C=C/c2csnn2)cc1`, the growth inhibition in assay [1] was -7.8%; in assay [2] it was 7.7%; in assay [3] it was 11.9%; in assay [4], 8.7%; in assay [5] it was -4.45%; in assay [6] it was -3.2%.

On to `CSc1ccc(OC(=O)Nc2cc(Cl)ccc2C)cc1`, for which the growth inhibition in assay [1] is 4.35%; in assay [2], 14.8%; in assay [3], 25.9%; in assay [4] it was -0.6%; in assay [5] it was 38%; in assay [6], 5.75%.

In the case of `O=C(O)C(O)(C1CCCCC1)C1CCC2CCC3CCCC1C32` (stereo unspecified), the growth inhibition in assay [1] was 5.4%; in assay [2], 9.4%; in assay [3] it was 20.1%; in assay [4] it was 12.7%; in assay [5], -11.2%; in assay [6], 14.8%.
